Source: ChEMBL document CHEMBL4888484, “Replenishing the malaria drug discovery pipeline: Screening and hit evaluation of the MMV Hit Generation Library 1 (HGL1) against asexual blood stage Plasmodium falciparum ,using a nano luciferase reporter read-out” (2022)
The whole screen tested about 150,000 compounds, of which about 540 (0.36%) showed an effect of 50% or more. For the sample, strong results were picked, then their nearest neighbours and some compounds at random.

tested on: Plasmodium falciparum; assay: Primary screen in NF54 nanoGlo assay, in single point, at 2uM, 72h; a lower Z score goes with more inhibition; type: functional, Erythrocyte; details: timepoint 72 hour

Row | Structure (SMILES) | % Inhibition [%] | Z score
1 | O=C(Cn1nnc2ccccc21)N(Cc1ccccc1)C1(C(=O)Nc2ccc3c(c2)OCO3)CCCCC1 | 50 | -5.71
2 | CC(C)CCn1ccc(NC2CCN(C)CC2)n1 | -15 | 1.91
3 | COC(=O)Nc1nc(-c2ccccc2)c(-c2nc3ccccc3c(=O)n2-c2ccc(OC)cc2)s1 | 51 | -6.56
4 | C[C@@H](c1cccnc1)N(C)Cc1nc2c(s1)CCC2 | -18 | 3.45
5 | Cc1ccc(Nc2nc(N)nc(CN3CCCCCCC3)n2)cc1 | -5 | 0.66
6 | C#CCn1cnc(-c2ccccc2)c1NC(=O)CCc1ccc(C(C)C)cc1 | -7 | 0.8
7 | CNc1nc(NCCc2ccccc2)nc2ccccc12 | 83 | -8.48
8 | O=C(Nc1cccc2c1CCCC2)c1cccc(S(=O)(=O)N2CCCCC2)c1 | -16 | 1.73
9 | COc1ccc(-c2nc3c(c(N4CCC[C@@H]4C)n2)CCOCC3)cc1 | -10 | 0.99
10 | CCn1cc(-c2nc(-c3ccccc3C)no2)c(=O)c2cc(F)c(N3CCCCC3)cc21 | 51 | -3.9
11 | Cc1ccsc1CN(CCN1CCOCC1)[C@H]1CCCNC1 | -5 | 0.7
12 | CCCN1CCn2nc(-c3nc4cc(OC)ccc4[nH]3)cc2C1 | -3 | 0.27
13 | CCn1cnc2c(N3CCC[C@H](CC(C)(C)C(N)=O)C3)ncnc21 | 8 | -1.51
14 | CC(=O)[C@H](C)n1nc(C2CC2)ccc1=O | -17 | 2.21
15 | Cc1cc(NC(=O)C2CCC(C3CC3)CC2)n2ncnc2n1 (stereo unspecified) | -7 | 0.83
16 | CCn1c(N)c(-c2nc3ccccc3[nH]2)c(=O)c2ccccc21 | -1 | 0.15
17 | COc1ccc(NC(=O)C2(N(Cc3nc(-c4ccccc4)cs3)C(=O)Cn3nnc4ccccc43)CCCCC2)cc1 | 55 | -6.2
18 | CCc1nnc(CNC(=O)C(=O)c2ccco2)o1 | -5 | 0.65
19 | C[C@H](O)CN1CCN(Cc2cn3ccccc3c2C#N)CC1 | -13 | 2.38
20 | Cc1ccccc1OCC(=O)NS(C)(=O)=O | -1 | 0.11
21 | C[C@@H](c1ccccc1)n1c(NC(=O)c2ccc(Cl)cc2)c(S(=O)(=O)c2ccccc2)c2nc3ccccc3nc21 | -15 | 1.3
22 | Cc1cc(N)n(-c2ccc(-c3noc(-c4cc(C(C)C)on4)n3)cc2)n1 | 15 | -3.24

Row | Structure (SMILES) | % Inhibition [%] | Z score
23 | N#Cc1nc(C2CC2)oc1N1CCN(C(=O)CCc2ccco2)CC1 | -7 | 1.41
24 | COc1ccc(F)cc1S(=O)(=O)N1CCc2noc(N)c2C1 | 72 | -5.81
25 | CC1CCCC(C)N1S(=O)(=O)c1ccc(NC(=O)CCC(=O)c2ccc3c(c2)OCCO3)cc1 (stereo unspecified) | -4 | 0.64
26 | Cc1ccc(CN2CCN(CC(=O)Nc3cc(C)on3)C(=O)C2=O)cc1 | 0 | -0.03
27 | O=c1[nH]c2ccc(NCc3cc(Cl)ccc3OCc3ccccc3F)cc2[nH]1 | 2 | -0.36
28 | Cc1nn(C)c(Cl)c1-c1nc2c([nH]1)c(C)nn2C1CCCCC1 | 1 | -0.09
29 | CCCN1C(=O)c2ccccc2N2C(=O)CC[C@@]12C(=O)Nc1nc(C)cs1 | 2 | -0.31
30 | Cc1cnc(NC(=O)c2nc(C)oc2-c2ccccc2)[nH]1 | -10 | 1.11
31 | CCc1nccc(-c2c(-c3ccccc3)ncn2CCN2CCOCC2)n1 | -6 | 0.83
32 | Cc1ccsc1CNc1ccccc1C(=O)NCc1ncc[nH]1 | 2 | -0.38
33 | CN1CCN(C[C@@]2(Cc3ccccc3)CCOC2)CC1 | -3 | 0.56
34 | Cc1ccc(Nc2nc(N)nc(Cn3cnc(C)c3C)n2)cc1 | -3 | 0.51
35 | Cc1ccc([N+]2=C3CCCCCN3C[C@]2(O)c2ccc(OC(F)F)cc2)cc1 | -12 | 1.97
36 | CCc1cnc(CN2CCC[C@H]2c2noc(CC)n2)o1 | -10 | 1.41
37 | CCn1ccc(CNCCNc2ccncc2C)n1 | -3 | 0.68
38 | O=c1[nH]c2cc(Br)c(S(=O)(=O)Nc3cccnc3)cc2[nH]1 | 3 | -0.54
39 | CN1CCN(c2cc(N3CCN(C(=O)Cc4ccccc4)CC3)ncn2)CC1 | -10 | 0.91
40 | COc1ccc(NC(=O)[C@H](NC(=O)Cc2c[nH]c3ccccc23)c2ccc(C)cc2)cc1 | -9 | 1.46
41 | O=C(N[C@@H]1c2ccccc2OC[C@@H]1CO)[C@H](O)c1ccccc1 | -2 | 0.41
42 | COc1ccc([C@H]2CC(=O)Nc3cccc4c3c2cn4Cc2ccccc2)cc1 | -4 | 0.51
43 | O=C1NCCCN1C1CCN(Cc2ccc(Cl)c(C(F)(F)F)c2)CC1 | 10 | -1.75
44 | Cc1cc(OC[C@@H](O)CNC(C)C)cc(C)c1Cl | -7 | 1.4

Row | Structure (SMILES) | % Inhibition [%] | Z score
45 | COc1ccc2[nH]c3c(c2c1)CCN(C(=O)c1cc(Cl)cc(Cl)c1)[C@@H]3c1ccccc1OC | -11 | 1.21
46 | Cc1ccc(NC(=O)N2CCC(C(NC(=O)c3ccccc3)C(=O)N3CCCCC3C)CC2)cc1 (stereo unspecified) | 70 | 0.76
47 | C[C@@H](NCc1ccc2c(c1)COC(C)(C)O2)c1cccc(O)c1 | -21 | 2.42
48 | COc1ccccc1-c1cc2nc(C)cc(N3CCN(Cc4ccccc4)CC3)n2n1 | -10 | 1.85
49 | COc1ccc(NC(=O)c2sc3nc(C)c(C(=O)Nc4ccc(C)cc4C)c(-c4ccccc4Cl)c3c2N)cc1 | 38 | -3.76
50 | CCC[N+]1(CC#C[C@@](O)(c2ccccc2)C2(C)CCCC2)CCCCC1 | 51 | -4.55
51 | Cc1nc(-c2ccnc(NCc3cnc(N(C)C)nc3)c2)n[nH]1 | 5 | -0.63
52 | Cc1cccn(CC(=O)NCC(=O)Nc2cccnc2)c1=O | -6 | 0.7
53 | C=CCOCC(O)CN(Cc1c(-c2ccccc2)noc1N1CCCCC1C)CC1CCCO1 (stereo unspecified) | 30 | -0.88
54 | Cc1c(C(=O)O)nn(-c2ccc(F)cc2)c1Oc1ccc(NC(=O)CC(C)C)cc1S(=O)(=O)NCC(C)C | -16 | 1.93
55 | CN(c1ccc2c(c1)CCO2)S(C)(=O)=O | 13 | -1.53
56 | CCn1ccc(C(=O)N2CC(N(Cc3cccnc3)S(C)(=O)=O)C2)n1 | -4 | 0.78
57 | CCN(C(=O)c1nn(C)c2ccc(C)cc12)[C@H]1COC[C@@H]1O | 5 | -1
58 | CCOc1cc(CNc2ccc3c(c2)OCO3)ccc1OC | -1 | 0.26
59 | Cc1nc2c(c(NC(=O)Cc3ccccc3)nn2C)c(C)c1Cl | -8 | 0.76
60 | Oc1cc(OCc2ccccc2F)ccc1-c1[nH]ncc1-c1ccccc1 | 52 | -11.1
61 | Cc1ccc(NC(=O)c2c(C)nc3sc(C(=O)NCc4ccccc4)c(N)c3c2-c2cccs2)c(C)c1 | 61 | -9.57
62 | COc1ccc(CC(=N)Nc2cc3cc(OC)c(OC)cc3c(Cc3ccc(OC)c(OC)c3)n2)cc1OC | 85 | -9.78
63 | Cc1ccc2[nH]c3c(c2c1)C[C@@H](N1C(=O)CN(CC(C)C)C1=O)CC3 | -3 | 0.39
64 | COc1cc(NC(=O)N2Cc3cn[nH]c3CC(C)(C)C2)c(C)c(OC)c1 | 13 | -1.52
65 | COc1cc(CNC2CCCCCC2)ccc1OC[C@@H](O)CN1CCCCCC1 | 1 | -0.22
66 | COc1ccc(Cl)cc1C(=O)Nc1ccnn1C[C@H]1CCOC1 | 3 | -0.37

Row | Structure (SMILES) | % Inhibition [%] | Z score
67 | CCc1c(C)nc(C)nc1N1CC[C@H](NC(=O)c2cc(C)on2)[C@@H](O)C1 | 8 | -1.41
68 | CCOC1CC(NC(C)C(=O)N(C)Cc2cccc(F)c2)C12CCCC2 (stereo unspecified) | 4 | -0.62
69 | NC(=O)[C@@H]1CN(Cc2ncc(C(F)(F)F)s2)CCO1 | -12 | 1.56
70 | CC(=O)Nc1c(-c2ccc(C)cc2)c(C)nn1-c1ccc(C(=O)Nc2cc(C)ccn2)cc1 | 59 | -6.89
71 | O=C(CN1CCC(O)CC1)N1CCC(c2ccccc2)=N1 | -5 | 1.01
72 | CC12CN(S(=O)(=O)c3ccc4c(c3)OCCO4)C3(C(=O)OCc4ccccc4)CC1CCC23C (stereo unspecified) | 70 | -8.79
73 | COc1ccc(Cc2n[nH]c3c2CN(Cc2nccs2)CC3)cc1OC | 6 | -0.85
74 | COc1cccc(C(=O)N2CCN(c3cccnc3)C(=O)C2)c1OC | 9 | -1.08
75 | COCCNC(=O)c1coc(CN2C(=O)COc3ccc(C(=O)COc4ccccc4)cc32)n1 | -6 | 0.84
76 | COCc1cnc(NC(=O)NC2(c3ncccn3)CCOCC2)s1 | 52 | -0.94
77 | O=S(=O)(CCC1Cc2ccccc2C1)N1CCC[C@@](O)(C(F)(F)F)CC1 | 34 | -3.86
78 | CCOC1CC(NC2CC(c3ccc(F)cc3)C2)C12CCC2 (stereo unspecified) | 85 | -15.92
79 | Cc1csc(S(=O)(=O)N2CC[C@H](n3cccn3)C2)c1 | 82 | 1.47
80 | Cc1cccc(C(=O)Nc2nc3cc4sc(NC(=O)c5cccc(C)c5)nc4cc3s2)c1 | 64 | 0.77
81 | CN(C)c1ccccc1NC(=O)N[C@H]1CCS(=O)(=O)C1 | -11 | 1.66
82 | Cc1c2c(=O)n(-c3nc4ccccc4s3)n(Cc3ccc(F)cc3)c2cc(=O)n1CCCN1CCOCC1 | 32 | -3.58
83 | Cc1nc(NC(=O)CC2=CCCCC2)n(C)n1 | 5 | -0.53
84 | O=C1NC(c2ccc(NC(=O)c3cccc4ccccc34)cc2)(c2ccc(NC(=O)c3cccc4ccccc34)cc2)c2ccccc21 | 23 | -3.32
85 | CC(C)(C(=O)N[C@H]1CCN(Cc2cccnc2)C[C@@H]1O)N1CCOCC1 | -3 | 0.41
86 | COCC(O)CN1CCC(NC2CCCc3cc(F)ccc32)CC1 (stereo unspecified) | 1 | -0.12
87 | CC(C)=CC1C(C(=O)N(C)CC2COc3ccccc3O2)C1(C)C (stereo unspecified) | -4 | 0.45
88 | CC1=Nc2ccccc2C12CCN(C(=O)Nc1cncc(F)c1)CC2 | 11 | -1.44
